Compound activity (PubChem)
SENP6 inh: SENP6 protease inhibitors, primary screen, biochemical, luminescence, uHTS. Recombinant SENP6 catalytic domain, aminoluciferin luminescence. inhibition, % at 10 µM. hit rate 1.8% among 330,000. AID 2599, 2010;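 active means inhibition above about 50% at the single tested dose, limit read from the data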
SENP8 block-1: SENP8 protease inhibitors, primary screen, biochemical, luminescence | purified SENP8, Z-RLRGG-aminoluciferin cleavage | inhibition, % at 10 µM | hit rate 1.2% among 330,000; in the data active means inhibition above about 50%
SENP8 block-2: human SENP8 protease inhibitors, primary screen, biochemical, fluorescence, Nedd8 protein substrate, uHTS. inhibition, % at 20 µM. Sentrin-specific protease 8 (Homo sapiens), Q96LD8. recombinant SENP8. hit rate 0.64% among 360,000; in the data active means inhibition mostly above about 40%, no sharp cut-off; inactive means mostly below about 27%
TRAIL sens C8: viability loss with TRAIL in NB7+C8 cells, primary screen, TRAIL sensitizer project, cell-based, ATPlite luminescence. hit rate 1% among 360,000. inhibition (viability loss, TRAIL sensitization), % at 10 µM;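 active means compounds causing at least 50% loss of cell viability in the single-dose screen, relative to plate controls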
PPC-1+TRAIL kill: compounds killing PPC-1 cancer cells with TRAIL present, primary screen, TRAIL potentiator project, ATPLite luminescence, uHTS; PPC-1 cells + TRAIL, ATPLite viability luminescence; cell killing (% activity), % at 4 µM or 5 µM; hit rate 0.41% among 220,000; AID 1443, 2008;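 active means cell killing above 50% in the first pass at 4 µM, then a duplicate retest at 5 µM averaging 50% or more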
SENP7 inh: SENP7 protease inhibitors, primary screen, biochemical, luminescence, uHTS; inhibition, % at 5 µM; Sentrin-specific protease 7 (Homo sapiens), Q9BQF6; recombinant SENP7, Z-RLRGG-aminoluciferin luminescence, 40 min; hit rate 1.5% among 330,000;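 active means inhibition above about 50% at the single test dose, limit read from the data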
Target sequence (Q9BQF6 706-1050 limits assumed): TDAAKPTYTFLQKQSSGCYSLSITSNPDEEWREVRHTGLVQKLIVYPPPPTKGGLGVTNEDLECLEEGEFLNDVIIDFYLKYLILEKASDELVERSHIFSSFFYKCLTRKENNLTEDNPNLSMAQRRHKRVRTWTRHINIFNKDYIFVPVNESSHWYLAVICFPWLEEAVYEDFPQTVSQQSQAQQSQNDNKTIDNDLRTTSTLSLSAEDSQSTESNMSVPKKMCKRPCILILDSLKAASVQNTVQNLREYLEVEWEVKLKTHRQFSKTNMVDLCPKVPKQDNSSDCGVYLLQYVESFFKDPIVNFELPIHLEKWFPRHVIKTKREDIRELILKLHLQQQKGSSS
Large screens that a line does not name were inactive. The list is not random: actives were taken first. Their share in the collection is about 3%.

CC(C)C[C@H]1COc2cccc(N3CCN(Cc4ccccc4F)CC3)c2S(=O)(=O)N1	none (no result: SENP6 inh, SENP8 block-1, PPC-1+TRAIL kill, SENP7 inh)
c1cc2c3c(cccc3c1)C(N1CCCCCC1)=N2	none
O=c1c2c([nH]n1-c1ccccc1)CCSC2	SENP8 block-2 46 (no result: PPC-1+TRAIL kill)
COc1ccc(-c2cc(=O)c3ccccc3o2)cc1	none
O=C(CSC(=S)N1CCOCC1)c1cc2ccccc2oc1=O	none (no result: PPC-1+TRAIL kill)
COc1cccc2c1-c1c(O)cccc1C2=O	none (no result: PPC-1+TRAIL kill)
Cc1ccc(-c2csc(NC(=O)c3ccc(-c4ccccc4)cc3)n2)o1	TRAIL sens C8 66
CCOC(=O)C1CCCN(C(=O)CCCn2nnnc2CN2CCOCC2)C1 (stereo not given)	none (no result: PPC-1+TRAIL kill)
O=C(COc1ccccc1C(=O)c1cnn(-c2ccccc2)c1)Nc1ccccc1	TRAIL sens C8 60
CCOc1ccc(N=Cc2ccc([N+](=O)[O-])cc2)c(O)c1	SENP8 block-2 41 (no result: SENP6 inh, SENP8 block-1, PPC-1+TRAIL kill, SENP7 inh)
CC[n+]1c(/C=C/c2c[nH]c3ccccc23)ccc2cc(C)ccc21	PPC-1+TRAIL kill 92 (no result: SENP8 block-2, TRAIL sens C8)
O=C(CNC(=O)C1CCCCC1)OC(C(=O)c1ccccc1)c1ccccc1 (stereo not given)	none (no result: PPC-1+TRAIL kill)
CC(c1ccon1)N(C)C(=O)CCc1nnc(C2(c3ccc(Cl)cc3)CCC2)o1 (stereo not given)	none
O=C(Nc1ccc(Cl)cc1)c1ccc2ncsc2c1	none (no result: PPC-1+TRAIL kill)
COC(=O)c1cc(OCC(=O)Nc2ccc3c(c2)CCC3)cc(C(=O)OC)c1	TRAIL sens C8 94 (no result: PPC-1+TRAIL kill)
CCOC(=O)CC1C(=O)NCCN1c1nc2ccc(C)cn2c(=O)c1/C=C1\SC(=S)N(CC(C)C)C1=O (stereo not given)	SENP8 block-2 48
O=c1[nH]c(S)c(/C=C2\C=Nc3ccccc32)s1	SENP8 block-2 52
CCOC(=O)c1c(NC(=O)COc2ccccc2OCC)sc2c1CC(C)(C)NC2(C)C	TRAIL sens C8 91 (no result: PPC-1+TRAIL kill)
Cc1cc(NC(=O)COC(=O)Cn2[nH]c(=O)c3ccccc3c2=O)c([N+](=O)[O-])cc1C	none (no result: PPC-1+TRAIL kill)
O=C1c2ccccc2-c2onc3c(N4CCN(CCO)CC4)cc(N4CCN(C(=O)c5ccco5)CC4)c1c23	SENP8 block-2 75 (no result: PPC-1+TRAIL kill)
O=C(/C=C/c1ccc([N+](=O)[O-])cc1)Nc1ncc([N+](=O)[O-])s1	TRAIL sens C8 59 (no result: SENP6 inh, SENP8 block-1, SENP7 inh)
O=C(Nc1ccncc1)C1CCN(S(=O)(=O)c2ccccc2C(F)(F)F)CC1	none (no result: PPC-1+TRAIL kill)
C=C1C(=O)C=C2CN(C(=O)c3ccccc3)[C@@](Cc3ccc(F)cc3)(C(=O)OC)[C@@H]12	TRAIL sens C8 73
NC(=O)C1CCN(C2=C(NS(=O)(=O)c3ccc(Cl)cc3)C(=O)c3ccccc3C2=O)CC1	SENP8 block-2 44
CNC(=S)N=Nc1c(O)[nH]c2ccc(C(C)C)cc12	SENP8 block-2 43.9 (no result: SENP6 inh, SENP8 block-1, SENP7 inh)
COCCNC(=O)C1(C)CCCN(C(=O)c2ccc(OC)cc2OC)C1 (stereo not given)	none (no result: SENP6 inh, SENP8 block-1, PPC-1+TRAIL kill, SENP7 inh)
C=CC(=O)N1C/C(=C/c2ccc(F)cc2)C(=O)/C(=C\c2ccc(F)cc2)C1	TRAIL sens C8 92.6 (no result: SENP6 inh, SENP8 block-1, PPC-1+TRAIL kill, SENP7 inh)
CC(C)(CNC(=O)c1ccc([N+](=O)[O-])c(Cl)c1)CNC(=O)c1ccc([N+](=O)[O-])c(Cl)c1	TRAIL sens C8 53
COc1cc(OC)cc(C(=O)Nc2cccc3cccnc23)c1	none (no result: PPC-1+TRAIL kill)
CCOc1cc(/C=C2\NC(=S)N(c3c(C)n(C)n(-c4ccccc4)c3=O)C2=O)ccc1O	none
Cc1ccc(S(=O)(=O)Nc2c(C)nc3nc[nH]n3c2=O)c(C)c1	none
CCOc1ccc(C(=O)Nc2cccc([N+](=O)[O-])c2)cc1Br	SENP7 inh 55.6
